In PubChem BioAssay AID590 (National Center for Advancing Translational Sciences (NCATS), 2007) one finds max dye-equivalent concentration data, which are given here for 55 compounds.

Hit rate of the full screen: of about 59,000 compounds, about 6,500 (11%) were called active. Not shown: some 15% with an inconclusive outcome. Cut-off read from the data, not from the text of the source: active = max dye-equivalent concentration above about 10 nM; inconclusive = mostly about 1.1 nM to 9.6 nM; inactive = weaker than that. What follows is part of a selection rich in actives, with near analogues and random picks from the rest.

A short description of this assay: qHTS Assay for Spectroscopic Profiling in A350 Spectral Region. Conditions: Compound autofluorescence, 340/450 nm, Alexa 350 dye-equivalents; hits give high values. In general terms: Quantitative high-throughput screening tests each substance at several concentrations.
Take `COc1ccc(C2N=C(N)N=C(N)N2c2ccccc2)cc1OC` (stereo not given): the max dye-equivalent concentration entry is “inactive”. As to `CCOC(=O)Nc1ccc2c(c1)N(C(=O)CN1CCN3CCCC3C1)c1ccccc1CC2` (stereo not given), the max dye-equivalent concentration entry was “inactive”.

`CCCC1C(c2ccccc2)C(C#N)(C#N)C2(C#N)CC1(N)NC2=O` (stereo not given): the max dye-equivalent concentration entry was “inactive”. In the case of `COc1ccc(OC)c2c(N)c(C#N)c(C(F)(F)C(F)(F)F)nc12` it was 150 nM (active); in that of `CCN1CCCC1CNC(=O)Cn1cnc2ccc(S(=O)(=O)N3CCC(C)CC3)cc2c1=O` (stereo not given), “inactive”. In the case of `CC(=O)N1CCN(C(=O)Nc2cccc(C(F)(F)F)c2)CC1` it was “inactive”; in that of `CC(=O)O[C@]1(C(C)=O)CC[C@@H]2[C@@H]3C=C(C)C4=CC(=O)CC[C@@]4(C)[C@H]3CC[C@]21C`, “inactive”; in that of `O=C(c1ccccc1-c1ccccc1)N1CCOCC1`, “inactive”. `CCOC(=O)Cc1c(C)nc2c(C#N)c(C)nn2c1C`: the max dye-equivalent concentration was 11 nM (active).

For `Cc1ccc(F)cc1NC(=O)c1cccc(N(C)C)c1`, the max dye-equivalent concentration result is “inactive”.

Take `Cc1ccc(OCc2nc(C#N)c(N3CCCC3)o2)cc1`: the max dye-equivalent concentration entry is “inactive”. Turning to `CCn1c(SCC(=O)NCC2CCCO2)nc2cc(S(=O)(=O)N3CCCCC3)ccc21` (stereo not given), the max dye-equivalent concentration result was “inactive”. Regarding `CC(=O)c1c(N2CCOCC2)nc(=S)n(-c2cc(C)ccc2C)c1C`, the max dye-equivalent concentration entry was “inactive”. In the case of `CCOc1ccc(OCC)c(NC(=O)C2CCN(S(=O)(=O)c3c(C)noc3C)CC2)c1` it was “inactive”. Consider `Cc1ccc(C(C(=O)NC2CCCC2)N(Cc2ccco2)C(=O)CCC(=O)Nc2ccccn2)cc1` (stereo not given), for which the max dye-equivalent concentration entry is “inactive”. As to `CCCn1c(SCC(=O)N2CCc3ccccc32)nnc1-c1ccncc1`, the max dye-equivalent concentration entry was “inactive”. To `Cc1ccc(C)c(S(=O)(=O)N2CC(=O)Nc3ccccc32)c1` belongs “inactive”; to `CC(C)NC(=O)CCCn1c(=S)[nH]c2cc3c(cc2c1=O)OCO3`, “inactive”. On to `Cc1ccc(S(=O)(=O)NCC(=O)OCC(=O)N2CCc3ccccc32)cc1`, for which the max dye-equivalent concentration entry is “inactive”. In the case of `CCOc1cc2[nH]c(=S)n(CCCN3CCCC3=O)c(=O)c2cc1OCC` it was “inactive”; in that of `Cc1nn2c3cc(N4CCOCC4)ccc3nc2c2ccccc12`, “inactive”. In the case of `CCc1nc(Nc2ccc3nccnc3c2)c2oc3ccccc3c2n1`, the max dye-equivalent concentration is 82 nM (active).

Consider `C=CCn1c2ccccc2c2nnc(SC(CC)C(=O)Nc3nc(C)c(C(=O)OCC)s3)nc21` (stereo not given), for which the max dye-equivalent concentration was 56 nM (active).

Regarding `CC(C)NC(=O)N1CC[C@@]2(CCCN(C(=O)c3cccn3C)C2)C1`, the max dye-equivalent concentration result was “inactive”. For the compound `O=C1CCC(C(=O)Nc2ccc(OC(F)F)cc2)N1` (stereo not given), the max dye-equivalent concentration was 22 nM (active). As for `CCOC(=O)C1(Cc2ccc(O)cc2)NC(c2ccccc2F)C2C(=O)N(C)C(=O)C21` (stereo not given), the max dye-equivalent concentration entry was “inactive”. `N#Cc1c(N)n(CCOC(=O)c2ccc(Cl)cc2)c2nc3ccccc3nc12`: the max dye-equivalent concentration was 610 nM (active). In the case of `Cc1cc(NC(=O)c2cc(-c3cccs3)on2)nn1Cc1ccc(Cl)cc1`, the max dye-equivalent concentration entry was “inactive”.

Take `CCOC(=O)c1c(C)[nH]c(C)c1C(=O)CSc1nc(N)cc(N)n1`: the max dye-equivalent concentration result is “inactive”. To `Cn1c(=S)c2[nH]c(SCCCc3ccccc3)nc2n(C)c1=O` belongs 12 nM (active).

With `CCN1C(=O)/C(=C\N2CCN(c3cccc(Cl)c3)CC2)SC1=S`, the max dye-equivalent concentration result is “inactive”.

Regarding `COc1ccc(-c2c3c(=O)n(C)c(=O)n(C)c3cn2-c2cccc(OC)c2)cc1`, the max dye-equivalent concentration was 14 nM (active). Turning to `CC1CN(C2CCN(C(=O)COc3ccccc3)CC2)CC(C)O1` (stereo not given), the max dye-equivalent concentration entry is “inactive”.

`Cc1cc(C)n(-c2nc(SCC(=O)N3CCCC3)c3c4c(sc3n2)CCCC4)n1`: the max dye-equivalent concentration result is “inactive”. As to `CC(CN1CCCCC1)OC(=O)c1ccccc1Cl` (stereo not given), the max dye-equivalent concentration result is “inactive”.

`Nc1nc2c(ncn2[C@H]2CC[C@@H](CO)O2)c(=O)n1C(=O)c1ccccc1`: the max dye-equivalent concentration entry was “inactive”.

Regarding `COc1cccc(Cn2c(=O)cnc3cncnc32)c1`, the max dye-equivalent concentration entry is “inactive”. Regarding `CCN(CC)CCN1C(=O)C(=O)/C(=C(/O)c2ccc(OC)c(OC)c2)C1c1ccccn1` (stereo not given), the max dye-equivalent concentration is 42 nM (active).

Regarding `COc1ccc(OC)c(CNC(=O)C2CCCN(c3nc4ccccc4o3)C2)c1` (stereo not given), the max dye-equivalent concentration result is “inactive”. `CCC(C)(C)n1nnnc1C(c1cccs1)N1CCN(Cc2ccccc2)CC1` (stereo not given): the max dye-equivalent concentration result was “inactive”.

`CCOC(=O)c1cc2n(c1C)-c1ccccc1C2=O`: the max dye-equivalent concentration result was “inactive”. With `CC1(N2CCOCC2)CC2(O)C(=[N+]1[O-])CCc1nonc12` (stereo not given), the max dye-equivalent concentration result is “inactive”. In the case of `CCn1c(=N)c(C(=O)NCCCOC)cc2c(=O)n3cccc(C)c3nc21` it was 20000 nM (active); in that of `CCCn1c(SCC(N)=O)nnc1C(C)C`, “inactive”. In the case of `COC(=O)C1=C(N)Oc2cc(C)oc(=O)c2C1c1cccnc1` (stereo not given), the max dye-equivalent concentration entry is “inactive”. For `Cc1ccc(S(=O)(=O)NC(=O)NN2C[C@H]3CCC[C@@H]3C2)cc1`, the max dye-equivalent concentration entry was “inactive”. As to `COc1ccccc1-c1nc(NCc2cccs2)c2ccccc2n1`, the max dye-equivalent concentration result was “inactive”. For `C=CCC(NCCCO)c1cccc(OC)c1OC` (stereo not given), the max dye-equivalent concentration result is “inactive”.

As to `O=C(CN1CCN(S(=O)(=O)/C=C/c2ccccc2)CC1)NC(=O)NCc1ccco1`, the max dye-equivalent concentration entry is “inactive”. In the case of `c1ccc2c(Nc3ccncc3)nc(-c3ccc4c(c3)OCO4)nc2c1` it was 11 nM (active); in that of `Cc1cccc(NC(=O)CSc2nnc(CCCCCNC(=O)OC(C)(C)C)o2)c1C`, “inactive”; in that of `Cc1ccc(C2(c3ccc(C)cc3)NC(=O)N(Cc3c(C)noc3C)C2=O)cc1`, “inactive”.

`NC[C@@H]1O[C@H](O[C@@H]2[C@H](O[C@@H]3O[C@H](CO)[C@@H](COC[C@H]4O[C@@H](CN)[C@@H](O)[C@@H](O)[C@@H]4N)[C@@H]3O)[C@@H](O)[C@@H](N)C[C@H]2N)[C@@H](N)[C@H](O)[C@@H]1O`: the max dye-equivalent concentration result was “inactive”. For the compound `CCOC(=O)CN(C)Cc1c[nH]c2ccccc12`, the max dye-equivalent concentration entry was “inactive”.

As for `O=C1Nc2ccccc2C12Nc1ccccc1S2` (stereo not given), the max dye-equivalent concentration entry was “inactive”.
